Compound activity deposited in PubChem BioAssay by National Center for Advancing Translational Sciences (NCATS).
Pol iota inh = blocks human DNA polymerase iota activity; Pol iota fluorescent replication assay, 10 min; Potency, µM (top dose mostly 115 µM), most hits filed as inhibitors; actives 1% (n = 390,000); AID 588590
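Fluorescent replication assay read twice, at 0 min and 10 min after adding 50 nM (final) substrate. Enzyme (10 nM) and compounds were first incubated 15 min at room temperature; enzyme-free buffer wells were negative controls.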
Pol beta inh = blocks human DNA polymerase beta activity | Pol beta primer extension/strand displacement, fluorescence kinetic | Potency, µM (titrated, usually from 114 µM), hits mostly inhibitors | actives 1.3% (n = 340,000)
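Pol beta (10 nM) was preincubated with compound for 15 min at room temperature. The reaction was then started with 50 nM substrate and read immediately and after a further 10 min at room temperature.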
POLK inh = blocks human DNA polymerase kappa activity; Q9UBT6; purified Pol kappa, fluorescent DNA synthesis assay, 10 min; Potency, µM (titrated, usually from 107 µM), actives largely listed as inhibitors; actives 0.53% (n = 400,000); AID 588579
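Here, compound and 10 nM enzyme are combined for 15 min at room temperature; adding 50 nM substrate (final) starts DNA synthesis, tracked by fluorescence at 0 and 10 min against buffer-only wells.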
Pol eta inh = DNA polymerase eta (human) inhibition; Q9Y253; recombinant Pol eta, fluorescent DNA replication assay; Potency, µM (top dose mostly 114 µM), hits mostly inhibitors; actives 1.2% (n = 390,000); AID 588591
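Fluorescent replication assay: 50 nM final substrate added after a 15 min room-temperature compound preincubation with 10 nM enzyme. Signal taken at 0 min and again at 10 min.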
FEN1 inhibitor = inhibitors of human flap endonuclease 1 | Recombinant FEN1 flap cleavage, fluorescence, 15 min | Potency, µM (top dose mostly 114 µM), usual class: inhibitors | P39748 | AID 588795 | actives 0.35% (n = 390,000); note: nearly all actives have a fitted effect of over 65% in size
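Recombinant FEN1 (10 nM) was preincubated with pin-transferred compounds for 15 min at room temperature, then flap DNA substrate (50 nM final) was added. Plates were read at 0 and 15 min, and normalized concentration–response data were fitted to a four-parameter Hill equation.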
WRN helicase inh = WRN helicase (human) inhibition; Potency, µM (series often up to 114 µM), hits mostly inhibitors; AID 651768; actives 0.46% (n = 360,000); Q14191; WRN helicase unwinding, fluorescent forked duplex, kinetic; note: nearly all actives have a fitted effect of over 55% in size
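WRN at 20 nM final was preincubated with compound for 15 min at room temperature; reaction started with 100 nM forked duplex oligonucleotide carrying fluorophore and quencher plus 2 mM ATP (final). Unwinding followed kinetically by red fluorescence (ex 525/em 598 nm).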
Each line names hits and unclear results; the compound was inactive in the other large screens. Shown are actives, neighbours in structure and some others; about 2.4% of the full set was active somewhere. Calls come from the whole dose curve; as a rule, active = well fitted curve in the direction sought with a large enough effect; inconclusive = small, poorly fitted or top-dose-only effect, or another doubt; inactive = no such curve, though single readings can be large; an effect the other way counts as inactive or inconclusive.

CCOc1cc(/C=C(/C#N)c2nc3ccccc3[nH]2)ccc1Oc1ccc([N+](=O)[O-])cn1	Pol beta inh inconclusive
COc1cccc(CNC(=O)c2nnn(CC(=O)Nc3ccc4c(c3)OCO4)c2N)c1	Pol beta inh inconclusive
CCOC(=O)C1=C(C)N=c2s/c(=C/c3ccco3)c(=O)n2C1c1cccc(OC)c1 (configuration not stated)	Pol iota inh inconclusive, Pol beta inh 32µM, Pol eta inh inconclusive
O=C(NCC(c1ccc2c(c1)OCO2)N1CCN(c2ccccc2)CC1)C(=O)Nc1ccc(F)cc1 (configuration not stated)	none (no result: WRN helicase inh)
COc1ccccc1NC(=O)c1cnn(-c2ccccc2)c1-n1cccc1	none (no result: WRN helicase inh)
Cn1c(N)c(C(=O)COC(=O)C2Cc3ccccc3CN2S(C)(=O)=O)c(=O)n(C)c1=O (configuration not stated)	Pol eta inh 12.6µM, WRN helicase inh inconclusive (no result: Pol iota inh, Pol beta inh, POLK inh, FEN1 inhibitor)
COC(=O)c1ccccc1NC(=O)c1cc2ncc(Br)cn2n1	Pol iota inh inconclusive, Pol beta inh 44.7µM, Pol eta inh 7.08µM
O=C(Nc1ccc(S(=O)(=O)N2CCOCC2)cc1)c1nn(-c2ccc(F)cc2)ccc1=O	none
Cc1cccc(NC(=O)CCc2nc3sc4c(c3c(=O)[nH]2)CCCC4)c1	Pol eta inh inconclusive (no result: Pol beta inh)
Cc1cc(F)ccc1C(O)c1ncc(-c2ccc(Oc3ccccc3)cc2)[nH]1 (configuration not stated)	none (no result: Pol iota inh, Pol beta inh, POLK inh, Pol eta inh, FEN1 inhibitor)
COc1ccc(/C=N/NC(=O)c2ccc(=O)[nH]n2)cc1OC	Pol iota inh 100µM, Pol beta inh 7.94µM, POLK inh inconclusive, Pol eta inh inconclusive
Cc1ccc(S(=O)(=O)N2CC=C(c3c(C)n(CC(=O)N4CCCC4)c4ccccc34)CC2)cc1C	Pol iota inh 79µM (no result: WRN helicase inh)
COc1ccc(C2/C=C\CN(C(=O)CC(C)(C)C)C(C)C(=O)N2Cc2ccc(F)cc2)cc1 (configuration not stated)	none (no result: Pol beta inh, Pol eta inh, WRN helicase inh)
O=c1cc(-c2ccccc2)[nH]n1-c1ccccc1	Pol iota inh inconclusive, FEN1 inhibitor inconclusive (no result: Pol beta inh)
CC(C)N(Cc1nc(-c2ccc(Cl)cc2)no1)C(=O)c1ccco1	none (no result: WRN helicase inh)
Cc1cnc(NC(=O)CSc2nnc(Cc3ccccc3)o2)s1	Pol iota inh 71µM
Nc1nn2c(C(F)(F)F)cc(=O)[nH]c2c1N=Nc1cccc(F)c1	none
COc1cc2ccccc2cc1C(=O)OCC(=O)Nc1ccc(Br)cc1	POLK inh 89.1µM, FEN1 inhibitor inconclusive (no result: Pol iota inh, Pol beta inh, Pol eta inh, WRN helicase inh)
COC(=O)c1ccc(NS(=O)(=O)c2ccc3[nH]c4c(c3c2)CCCC4)cc1	none (no result: WRN helicase inh)
O=C(Nc1ccc2nc(-c3cccs3)c(-c3cccs3)nc2c1)N1CCCC1	none (no result: Pol beta inh, Pol eta inh, WRN helicase inh)
CC(C)(C)n1ncc2c(=O)n(Cc3cccc(F)c3)cnc21	none (no result: Pol beta inh, Pol eta inh, WRN helicase inh)
O=C(CSc1nc(NS(=O)(=O)c2ccccc2)cc(=O)[nH]1)Nc1ccc(Cl)cc1	Pol iota inh 16µM, Pol beta inh 20µM, POLK inh 45µM, WRN helicase inh inconclusive
CCOC(=O)/C=C1/SCC(=O)N1CC(=O)c1ccc[nH]1	Pol iota inh 22µM, Pol eta inh inconclusive (no result: Pol beta inh)
O=C(NCc1ccco1)C1CCCN(S(=O)(=O)c2ccc(-n3cnnn3)cc2)C1 (configuration not stated)	Pol iota inh inconclusive, Pol beta inh 25µM, POLK inh inconclusive, Pol eta inh 20µM
CCc1ccc(CNC(=O)c2cc3c(s2)-c2ccccc2OC3)cc1	Pol iota inh 79µM, Pol beta inh 50µM, POLK inh inconclusive (no result: WRN helicase inh)
CC(=O)c1ccc(OCC(O)CN2CCN(CCN3C(=O)c4cccc5cccc(c45)C3=O)CC2)cc1 (configuration not stated)	Pol iota inh inconclusive, Pol beta inh 14.1µM, Pol eta inh inconclusive, FEN1 inhibitor inconclusive
O=S(=O)(Nc1ncccn1)c1cc(Cl)ccc1Cl	none
Cc1ccc(-c2nnc3ccccc3c2C(=O)Nc2ccccc2F)cc1	none (no result: WRN helicase inh)
CCN(C(=O)COC(=O)c1cc2c(s1)CCCC2)c1c(N)n(Cc2ccccc2)c(=O)[nH]c1=O	Pol iota inh 45µM, Pol eta inh inconclusive (no result: Pol beta inh)
COCCN(Cc1cc2cc(C)ccc2n2nnnc12)C(=S)Nc1cccc(C)c1	none
CCCN(C(=O)COC(=O)c1cc(CC)c(C)s1)c1c(N)n(Cc2ccccc2)c(=O)[nH]c1=O	Pol iota inh 40µM, POLK inh inconclusive, Pol eta inh 18µM (no result: Pol beta inh)
COc1ccc(C2C3C=CCC(c4cccc(/C=C/c5ccccc5)c4)C3C(=O)N2Cc2ccccc2)cc1Cl (configuration not stated)	none (no result: Pol beta inh, Pol eta inh, WRN helicase inh)
COc1ccc(/C=N/NC(=O)c2cc(-c3ccc4c(c3)OCO4)n[nH]2)cc1OC	Pol iota inh inconclusive, Pol beta inh 4.47µM, POLK inh inconclusive, Pol eta inh inconclusive
COc1cc(/C=N/NC(N)=O)cc([N+](=O)[O-])c1O	Pol beta inh inconclusive, POLK inh inconclusive, Pol eta inh 50µM
CCc1ccc2oc(-c3cc(NC(=O)c4cccnc4)cc(C)c3O)nc2c1	none (no result: WRN helicase inh)
Cc1ccc(NC(=O)NNC(=O)COc2ccc3ccccc3c2)cc1	Pol iota inh inconclusive, Pol beta inh 79.4µM
Cc1cnc(CNc2ccnc(-c3cccc(C#N)c3)n2)cn1	none (no result: Pol iota inh, Pol beta inh, Pol eta inh, FEN1 inhibitor, WRN helicase inh)
Cc1ccc(NS(=O)(=O)c2cccc(C(=O)OCC(=O)NCc3ccco3)c2)cc1	Pol iota inh inconclusive, POLK inh inconclusive, Pol eta inh inconclusive
COc1ccc(S(=O)(=O)NCc2cccnc2)cc1NC(=O)c1ccccc1C	Pol iota inh 40µM, Pol eta inh inconclusive (no result: Pol beta inh)
CCC1CCc2nc3sc(C(=O)Nc4ccc(F)cc4F)c(N)c3cc2C1 (configuration not stated)	none (no result: WRN helicase inh)
COc1cc(/C=N/NC(=O)c2ccc(-n3cccc3)cc2)ccc1O	Pol iota inh 89µM, Pol beta inh 13µM, POLK inh inconclusive, Pol eta inh 22µM
COc1ccc(Cl)cc1NC(=O)Cn1nnc(C(=O)NCc2ccc3c(c2)OCO3)c1N	none
CCOc1ccc(/C=C(\C#N)c2nc(-c3cc4ccccc4oc3=O)cs2)c(OCC)c1	none (no result: Pol eta inh, WRN helicase inh)
Cc1ccc(S(=O)(=O)c2cc3c(=O)n4ccccc4nc3n(Cc3ccco3)c2=N)cc1C	Pol iota inh inconclusive, Pol beta inh 8.9µM
